Data as given in PMC4081100, “A DNA-binding-site landscape and regulatory network analysis for NAC transcription factors in Arabidopsis thaliana”.

Molecular target: T1, GST-ANAC092(1-176) (Arabidopsis thaliana, UniProt Q9FKA0 1-176)
T1 sequence: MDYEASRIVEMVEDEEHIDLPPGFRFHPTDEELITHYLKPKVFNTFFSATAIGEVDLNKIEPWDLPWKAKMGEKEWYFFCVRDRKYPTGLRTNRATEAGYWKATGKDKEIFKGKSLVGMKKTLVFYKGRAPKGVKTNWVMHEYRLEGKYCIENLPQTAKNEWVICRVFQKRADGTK
Assay: universal protein binding microarray (PBM); transcription factors of Arabidopsis thaliana; high values mean tight binding
Conditions: protein: recombinant; tags: GST; chain copies: 2; dsDNA, one strand shown
How it was run: (§1)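 GST-tagged NAC-domain, full-length or DNA-binding-domain proteins were induced in cells, with zinc acetate added for zinc-finger proteins. They were purified on glutathione–Sepharose 4B and quantified by A280 or anti-GST western blot. Each was applied at 200 to 500 nM final, in duplicate, to custom all-10-mer Agilent 4 × 180K arrays made double-stranded by primer extension, with gapped and ungapped 8-mers scored. Binding is the normalised enrichment score (E-score).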

Sequence | binding signal [E-score]
AGGGTAAC | 0.059
GGGAAACC | 0.144
GAGGGAAA | 0.11
CCTTTCCC | 0.088
GGAGGAAA | 0.124
AGGTTACC | 0.0662
AGGTAACC | 0.148

Molecular target: GST-NTL6(1-168) (Arabidopsis thaliana, UniProt Q9SCK6 1-168)
Sequence (Q9SCK6 1-168): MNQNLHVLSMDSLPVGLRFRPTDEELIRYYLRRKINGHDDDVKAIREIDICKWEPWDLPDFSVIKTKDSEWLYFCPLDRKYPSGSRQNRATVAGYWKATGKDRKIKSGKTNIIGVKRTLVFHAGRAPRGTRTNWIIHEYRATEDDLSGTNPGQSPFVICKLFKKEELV
Assay: as above
Conditions: protein: recombinant; tags: GST; chain copies: 2; dsDNA, one strand shown
How it was run: as §1

Sequence | binding signal [E-score]
AGGGTAAC | 0.0788
GAGGGAAA | 0.11
CCTTTCCC | 0.11
GGAGGAAA | 0.146
ATTCCCCC | 0.146
AGGTTTCC | 0.052
AGGTAACC | 0.105

Molecular target: T2, GST-ANAC019 NAC domain (Arabidopsis thaliana, UniProt Q9C932 14-162)
T2 sequence: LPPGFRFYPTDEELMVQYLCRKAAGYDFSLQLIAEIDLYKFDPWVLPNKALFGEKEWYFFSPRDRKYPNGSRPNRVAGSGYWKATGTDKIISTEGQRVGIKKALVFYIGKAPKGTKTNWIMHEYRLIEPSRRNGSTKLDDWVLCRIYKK
Assay: as above
Conditions: protein: recombinant; tags: GST; chain copies: 2; dsDNA, one strand shown
How it was run: as §1

Sequence | binding signal [E-score]
GAGGGAAA | 0.154
CCTTTCCC | 0.0681
AGGTTTCC | 0.0846
AGGTTACC | 0.0729

Molecular target: T3, GST-ANAC092(1-285) full length (Arabidopsis thaliana, UniProt Q9FKA0 1-285)
T3 sequence: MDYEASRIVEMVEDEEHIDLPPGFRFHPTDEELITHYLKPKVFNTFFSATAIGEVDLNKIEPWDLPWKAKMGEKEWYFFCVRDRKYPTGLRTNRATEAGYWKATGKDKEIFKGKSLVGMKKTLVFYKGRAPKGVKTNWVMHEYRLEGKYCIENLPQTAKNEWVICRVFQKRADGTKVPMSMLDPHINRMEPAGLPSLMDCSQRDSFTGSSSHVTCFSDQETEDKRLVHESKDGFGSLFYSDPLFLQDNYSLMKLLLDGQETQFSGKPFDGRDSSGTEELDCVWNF
Assay: as above
Conditions: protein: recombinant; tags: GST; chain copies: 2; dsDNA, one strand shown
How it was run: as §1

Sequence | binding signal [E-score]
GTCGTTGA | 0.0529
AGGGTAAC | 0.0751
GGTCAATA | 0.0505
CTGGGTCA | 0.0748
ACGGTCAA | 0.0716
GTCAAGAC | 0.0871
TGAGTCAA | 0.0797
ATTGACCG | 0.0505
AGGTTACC | 0.182
AGGTAACC | 0.137

Molecular target: T4, GST-NAP(1-166) (Arabidopsis thaliana, UniProt O49255 1-166)
T4 sequence: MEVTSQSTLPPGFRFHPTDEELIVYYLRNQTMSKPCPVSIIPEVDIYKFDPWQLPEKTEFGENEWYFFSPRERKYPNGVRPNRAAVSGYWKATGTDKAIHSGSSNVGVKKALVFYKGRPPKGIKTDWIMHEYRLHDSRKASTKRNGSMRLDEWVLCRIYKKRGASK
Assay: as above
Conditions: protein: recombinant; tags: GST; chain copies: 2; dsDNA, one strand shown
How it was run: as §1

Sequence | binding signal [E-score]
CAATTGAC | 0.054
ACATTGAC | 0.0505
AGTCGTCG | 0.119
GAGGGAAA | 0.0766
GGGTTGAC | 0.0845
GGTCTTCA | 0.0664
ATGGGTCA | 0.0537
GGTCAATA | 0.0842
GACCGTCA | 0.0503
ACGACCAA | 0.103
CGGTCAAC | 0.118
AAGTCGTC | 0.156
TACGGTCA | 0.0976
GTCGTCAA | 0.0529

Molecular target: T5, GST-NST2(1-184) (Arabidopsis thaliana, UniProt Q9M274 1-184)
T5 sequence: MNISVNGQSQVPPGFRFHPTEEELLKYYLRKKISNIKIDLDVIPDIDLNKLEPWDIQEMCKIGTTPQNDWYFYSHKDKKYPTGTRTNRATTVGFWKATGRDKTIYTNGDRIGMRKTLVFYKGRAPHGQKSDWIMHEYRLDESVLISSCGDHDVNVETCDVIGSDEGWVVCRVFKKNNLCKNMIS
Assay: as above
Conditions: protein: recombinant; tags: GST; chain copies: 2; dsDNA, one strand shown
How it was run: as §1

Sequence | binding signal [E-score]
GTCGTTGA | 0.0569
GGTCAACA | 0.0705
CGGTCAAA | 0.0603
AGGTTTCC | 0.0833

Molecular target: T6, GST-NTL8 NAC domain (Arabidopsis thaliana, UniProt Q9XIN7 14-156)
T6 sequence: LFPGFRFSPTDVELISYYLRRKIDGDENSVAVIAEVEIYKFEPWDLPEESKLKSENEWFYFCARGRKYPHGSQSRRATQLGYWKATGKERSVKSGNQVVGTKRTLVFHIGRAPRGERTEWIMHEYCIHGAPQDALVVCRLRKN
Assay: as above
Conditions: protein: recombinant; tags: GST; chain copies: 2; dsDNA, one strand shown
How it was run: as §1

Sequence | binding signal [E-score]
AGGGTAAC | 0.416
AGGTCAAC | 0.0726
GGGAAACC | 0.443
ACGGTCAG | 0.0654
GAGGGAAA | 0.472
CCTTTCCC | 0.421
CGGGGTCA | 0.107
GGAGGAAA | 0.459
CGAGGTCA | 0.0549
CGGTCAAA | 0.0552
AGTCAAGC | 0.0828
CCTCTGAC | 0.12
AGGGTCAA | 0.0535
ATTCCCCC | 0.402
AGGTTTCC | 0.457
AGGTTACC | 0.437
AGGTAACC | 0.442
CTCGGTCA | 0.0649
GGGGGGAA | 0.453

Molecular target: GST-WRKY1(266-371) (Arabidopsis thaliana, UniProt Q9SI37 266-371)
Sequence (Q9SI37 266-371): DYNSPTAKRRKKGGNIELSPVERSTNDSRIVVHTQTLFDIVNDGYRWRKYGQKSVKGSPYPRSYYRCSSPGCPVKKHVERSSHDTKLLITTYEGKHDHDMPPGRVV
Assay: as above
Conditions: protein: recombinant; tags: GST; dsDNA, one strand shown
How it was run: as §1

Sequence | binding signal [E-score]
GTCGTTGA | 0.43
CAATTGAC | 0.435
ACATTGAC | 0.465
AGGTCAAC | 0.492
ACGGTCAG | 0.432
AGTCGTCG | 0.432
GGGTTGAC | 0.477
GGTCTTCA | 0.431
ATGGGTCA | 0.422
GGTCAATA | 0.482
CTGGGTCA | 0.439
ACGGTCAA | 0.49
CGGGGTCA | 0.412
GGTCAACA | 0.493
GACCGTCA | 0.407
ACGACCAA | 0.416
CGGTCAAC | 0.495
CGAGGTCA | 0.425
CGGTCAAA | 0.49
AGTCAAGC | 0.459
GTCAAGAC | 0.446
CCTCTGAC | 0.408
AAGTCGTC | 0.419
AGGGTCAA | 0.483
TGAGTCAA | 0.48
ATTGACCG | 0.487
TACGGTCA | 0.442
CTCGGTCA | 0.451
GTCGTCAA | 0.424
